Results reported in PubChem BioAssay (Tox21).
Several values for one entry are separate records, joined by “and”; a condition that tells them apart may be missing. Equal entries are not always repeated. Results filed as inconclusive are left out. Where a call stands in place of a potency, no number is given. More than one record can exist for a structure, and the calls need not agree. Activity calls are given as the source filed them. Unless noted, calls follow the shape of the full dose curve.

Key:
[1] = Nuclear factor erythroid 2-related factor 2/antioxidant responsive element (Nrf2/ARE) small molecule agonists: qHTS cell viability counter screen in human keratinocytes (AID 1919968; active = well fitted curve in the direction sought with a large enough effect in the repeat runs; an effect the other way counts as inactive or inconclusive; also: nearly all actives have a fitted effect of over 55% in size; also: potency is read from the fitted curve at half-maximal effect)
Summary of the method: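 Fluorescence read-out from CellTiter-Fluor after 1 h at 37 C. Wells held HaCaT-derived ARE-luciferase reporter cells (1,500/well) treated 23 h with DMSO-dissolved compounds. Run in the same wells as the luciferase agonist read.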

[2] = Nuclear factor erythroid 2-related factor 2/antioxidant responsive element (Nrf2/ARE) small molecule agonists: luciferase reporter gene qHTS assay in human keratinocytes (AID 1919969); also: nearly all actives have a fitted effect of over 35% in size; also: potency is read from the fitted curve at half-maximal effect
[3] = target: Gonadotropin-releasing hormone receptor (Homo sapiens) (UniProt P30968); experiment: Human gonadotropin-releasing hormone receptor (GnRHR) small molecule agonists, calcium flux assay in GnRHR-HEK293 cells (AID 1920063); also: nearly all actives have a fitted effect of over 35% in size
Gonadotropin-releasing hormone receptor (Homo sapiens), sequence (P30968 whole entry, looked up): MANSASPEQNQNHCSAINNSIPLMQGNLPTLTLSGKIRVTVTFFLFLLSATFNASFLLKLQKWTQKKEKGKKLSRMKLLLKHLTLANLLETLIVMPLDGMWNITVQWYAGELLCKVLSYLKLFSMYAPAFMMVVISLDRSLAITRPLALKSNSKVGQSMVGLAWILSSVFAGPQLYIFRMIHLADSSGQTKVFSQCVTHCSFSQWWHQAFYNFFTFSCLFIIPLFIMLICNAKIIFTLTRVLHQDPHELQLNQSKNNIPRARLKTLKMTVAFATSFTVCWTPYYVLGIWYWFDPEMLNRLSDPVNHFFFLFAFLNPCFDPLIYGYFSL
Summary of the method: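 Calcium-dye fluorescence, Ex/Em=480/540, recorded every 1 sec over 3 min after compound addition to GnRHR-HEK293 cells. Cells had been seeded 18 hours earlier and dye-loaded for 1 hour at 37 C. Fifteen concentrations, triplicates.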

[4] = target: KiSS-1 receptor (Homo sapiens) (UniProt Q969F8); experiment: Human kisspeptin (KISS1R) small molecule agonists, calcium flux assay in KISS1R-HEK293 cells (AID 1920064; active = well fitted curve in the direction sought with a large enough effect in the repeat runs; an effect the other way counts as inactive or inconclusive)
KiSS-1 receptor (Homo sapiens), sequence (Q969F8 whole entry, looked up): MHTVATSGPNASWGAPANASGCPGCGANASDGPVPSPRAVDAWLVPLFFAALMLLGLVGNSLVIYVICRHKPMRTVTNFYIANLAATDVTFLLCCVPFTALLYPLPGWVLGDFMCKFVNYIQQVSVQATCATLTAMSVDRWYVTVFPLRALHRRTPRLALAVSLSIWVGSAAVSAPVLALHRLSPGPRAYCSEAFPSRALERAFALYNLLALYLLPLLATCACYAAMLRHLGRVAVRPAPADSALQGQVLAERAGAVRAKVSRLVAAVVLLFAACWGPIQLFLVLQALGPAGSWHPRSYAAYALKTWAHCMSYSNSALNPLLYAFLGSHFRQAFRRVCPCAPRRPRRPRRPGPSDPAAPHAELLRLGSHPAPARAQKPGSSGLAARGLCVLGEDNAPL
Summary of the method: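 Calcium flux read-out: kinetic fluorescence at Ex/Em=480/540, 1 s intervals over 3 min, after pin-tool compound addition to dye-loaded KISS1R-HEK293 cells. Fifteen concentrations, triplicates.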

[5] = G protein-coupled receptor (GPCR) small molecule agonists, calcium flux assay: HEK293 wild type cell line counter screen (AID 1920065)
Summary of the method: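 Agonist mode; 18 h seeding at 37 C, 1 h dye load at 37 C; compounds pinned from DMSO, ATP as positive control; kinetic fluorescence 480/540 nm, 3 min, 1 s reads; 15 concentrations, triplicate.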

[6] = target: Beta-2 adrenergic receptor (Homo sapiens) (UniProt P07550); experiment: Adrenergic beta2 receptor (ADRB2) small molecule agonists, cell-based qHTS assay (AID 1963593);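 also: CHO cells stably overexpressing human ADRB2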
Beta-2 adrenergic receptor (Homo sapiens), sequence (P07550 whole entry, looked up): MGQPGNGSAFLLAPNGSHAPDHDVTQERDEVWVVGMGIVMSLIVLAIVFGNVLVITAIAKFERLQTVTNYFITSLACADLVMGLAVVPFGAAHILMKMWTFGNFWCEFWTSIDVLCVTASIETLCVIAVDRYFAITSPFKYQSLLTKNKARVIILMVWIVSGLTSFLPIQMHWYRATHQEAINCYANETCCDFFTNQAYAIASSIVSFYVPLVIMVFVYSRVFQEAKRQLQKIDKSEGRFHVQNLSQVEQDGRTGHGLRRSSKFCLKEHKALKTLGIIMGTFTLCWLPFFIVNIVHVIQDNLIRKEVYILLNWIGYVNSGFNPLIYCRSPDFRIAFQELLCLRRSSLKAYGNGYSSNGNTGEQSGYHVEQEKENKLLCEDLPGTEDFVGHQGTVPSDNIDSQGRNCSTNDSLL
Summary of the method: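 CHO cells stably over-expressing ADRB2 were plated overnight at 37C, then dosed with compounds plus a stimulation mix containing 100uM IBMX and 25uM Ro-20-1724 for 0.5hr at room temperature. cAMP was measured by HTRF competition, 1hr.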

[7] = target: D(2) dopamine receptor (Homo sapiens) (UniProt P14416); experiment: Dopamine D2 receptor (DRD2) small molecule agonists, cell-based qHTS assay (AID 1963594); also: nearly all actives have a fitted effect of over 35% in size
D(2) dopamine receptor (Homo sapiens), sequence (P14416 whole entry, looked up): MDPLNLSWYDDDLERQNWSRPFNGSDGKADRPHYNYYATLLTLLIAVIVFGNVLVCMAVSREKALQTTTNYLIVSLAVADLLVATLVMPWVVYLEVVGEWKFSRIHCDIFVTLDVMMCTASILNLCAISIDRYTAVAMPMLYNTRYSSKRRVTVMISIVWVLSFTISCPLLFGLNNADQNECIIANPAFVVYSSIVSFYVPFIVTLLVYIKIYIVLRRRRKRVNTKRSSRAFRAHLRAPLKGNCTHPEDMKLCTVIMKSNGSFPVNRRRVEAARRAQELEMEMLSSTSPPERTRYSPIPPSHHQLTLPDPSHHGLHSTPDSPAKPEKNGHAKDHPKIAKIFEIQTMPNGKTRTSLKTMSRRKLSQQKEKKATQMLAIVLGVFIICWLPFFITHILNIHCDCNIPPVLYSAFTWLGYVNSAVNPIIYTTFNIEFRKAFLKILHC
Summary of the method: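 cAMP accumulation in DRD2-HEK293 cells measured by HTRF after 1 h detection; compounds added 10 min before NKH477 (200nM […]) forskolin-analogue stimulation, 30 min at room temperature, with Ro20-1724 present at 0.1 mM final.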

[8] = target: 5-hydroxytryptamine receptor 2A (Homo sapiens) (UniProt P28223); experiment: 5-hydroxytryptamine receptor 2A (HTR2A) small molecule antagonists, cell-based qHTS assay (AID 1963586); also: nearly all actives have a fitted effect of over 45% in size; also: potency is read from the fitted curve at half-maximal effect
5-hydroxytryptamine receptor 2A (Homo sapiens), sequence (P28223 whole entry, looked up): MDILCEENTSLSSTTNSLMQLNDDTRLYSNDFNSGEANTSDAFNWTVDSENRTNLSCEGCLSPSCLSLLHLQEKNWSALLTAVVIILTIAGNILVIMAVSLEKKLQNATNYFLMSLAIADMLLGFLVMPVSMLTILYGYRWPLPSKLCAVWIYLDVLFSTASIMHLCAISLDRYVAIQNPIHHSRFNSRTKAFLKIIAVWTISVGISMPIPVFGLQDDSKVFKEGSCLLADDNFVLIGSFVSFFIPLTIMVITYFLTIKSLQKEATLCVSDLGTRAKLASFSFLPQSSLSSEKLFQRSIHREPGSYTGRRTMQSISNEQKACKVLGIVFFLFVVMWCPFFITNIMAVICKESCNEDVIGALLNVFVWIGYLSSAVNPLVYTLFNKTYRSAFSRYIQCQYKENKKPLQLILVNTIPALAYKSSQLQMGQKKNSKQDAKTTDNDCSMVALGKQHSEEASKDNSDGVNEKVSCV
Summary of the method: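 CHO cells stably expressing human HTR2A were plated for 18 h at 37 C, then loaded with calcium dye for 1 h. Compounds were preincubated 5 min at room temperature before DOI (4 nM solution) was added. Kinetic fluorescence was read for 3 min.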

[9] = target: 5-hydroxytryptamine receptor 2A (Homo sapiens) (UniProt P28223); experiment: 5-hydroxytryptamine receptor 2A (HTR2A) small molecule agonists, cell-based qHTS assay (AID 1963587); also: nearly all actives have a fitted effect of over 30% in size
Summary of the method: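 Kinetic calcium-flux fluorescence (2 min, 1 sec intervals) after compound addition in agonist mode. HTR2A-CHO cells were cultured 18 h, then dye-loaded 1 h at 37 C.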

[10] = target: Muscarinic acetylcholine receptor M1 (Homo sapiens) (UniProt P11229); experiment: Cholinergic receptor muscarinic 1 (CHRM1) small molecule antagonists, cell-based qHTS assay (AID 1963588); also: nearly all actives have a fitted effect of over 40% in size
Muscarinic acetylcholine receptor M1 (Homo sapiens), sequence (P11229 whole entry, looked up): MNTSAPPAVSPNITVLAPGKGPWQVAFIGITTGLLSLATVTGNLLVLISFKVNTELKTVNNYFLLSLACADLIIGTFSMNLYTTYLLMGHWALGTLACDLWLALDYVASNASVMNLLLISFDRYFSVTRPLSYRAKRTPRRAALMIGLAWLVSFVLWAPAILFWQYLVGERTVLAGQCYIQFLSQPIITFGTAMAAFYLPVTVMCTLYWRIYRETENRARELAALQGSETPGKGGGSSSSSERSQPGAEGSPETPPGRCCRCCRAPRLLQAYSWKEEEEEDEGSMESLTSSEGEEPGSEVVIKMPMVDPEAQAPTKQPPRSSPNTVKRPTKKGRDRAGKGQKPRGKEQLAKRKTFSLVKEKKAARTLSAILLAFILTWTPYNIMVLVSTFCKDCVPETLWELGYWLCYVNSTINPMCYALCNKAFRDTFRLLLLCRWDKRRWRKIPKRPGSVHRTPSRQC
Summary of the method: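 Compounds were tested at 15 concentrations in three independent runs. Dye-loaded CHRM1-CHO cells were exposed 5 min at room temperature before stimulation by acetylcholine added at 50nM. Intracellular calcium was read kinetically on FDSS for 3 min.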

[11] = target: Muscarinic acetylcholine receptor M1 (Homo sapiens) (UniProt P11229); experiment: Cholinergic receptor muscarinic 1 (CHRM1) small molecule agonists, cell-based qHTS assay (AID 1963589); also: nearly all actives have a fitted effect of over 35% in size
Summary of the method: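 Calcium flux read-out: kinetic fluorescence at 1 sec intervals after pin-tool compound addition to dye-loaded CHRM1-CHO cells (human M1). Agonist mode; 15 concentrations tested in triplicate independent runs.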

[12] = cAMP Responsive Elements (CRE) small molecule agonists, cell-based qHTS assay (AID 1963590)
Summary of the method: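 Beta-lactamase reporter readout: LiveBLAzer B/G FRET substrate, 2 h at room temperature, added after 3 h compound treatment of CRE-bla HEK 293T cells at 37 C/5% CO2.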

[13] = cAMP Responsive Elements (CRE) small molecule antagonists, cell-based qHTS assay (AID 1963591; active = well fitted inhibition curve with a large enough effect in the signal ratio in the repeat runs, not every such curve was filed as active; the % refers to the signal ratio; also: potency is read from the fitted curve at half-maximal effect)
Summary of the method: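 HEK293T CRE-bla; 18 h preincubation; compound pin-transfer; NKH477 0.25 uM final, 3 h, 37 C; LiveBLAzer FRET substrate 2 h RT.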

[14] = target: Beta-2 adrenergic receptor (Homo sapiens) (UniProt P07550); experiment: Adrenergic beta2 receptor (ADRB2) small molecule antagonists, cell-based qHTS assay (AID 1963592); also: nearly all actives have a fitted effect of over 50% in size; also: potency is read from the fitted curve at half-maximal effect
Summary of the method: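 Assay format: CHO-ADRB2 cells, 18-20hr seeding at 37C/5% CO2, then compound plus 1nM isoproterenol agonist mix for 0.5hr RT. Homogeneous time-resolved fluorescence cAMP detection after 1hr, expressed as 665/615 nm ratio.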

[15] = target: D(2) dopamine receptor (Homo sapiens) (UniProt P14416); experiment: Dopamine D2 receptor (DRD2) small molecule antagonists, cell-based qHTS assay (AID 1963595; active = well fitted inhibition curve with a large enough effect in the signal ratio in the repeat runs, with a control signal flat; the % refers to the signal ratio)
Summary of the method: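 HEK293 cells stably expressing DRD2, preincubated with 0.1 mM Ro20-1724 and compounds 10 min, were stimulated with 200 nM NKH477 plus 12 nM quinpirole for 30 min at room temperature; cAMP measured by HTRF (665/620 nm).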

[16] = p53 small molecule agonists, cell-based qHTS assay with human liver microsomes: qHTS cell viability counter screen (AID 1963579); also: nearly all actives have a fitted effect of over 45% in size; also: potency is read from the fitted curve at half-maximal effect
Summary of the method: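 Seed p53RE-bla cells at 4,000 per well; incubate 5 h at 37 C; add compound, human liver microsomes and NADPH; incubate 16 h at 37 C; add CellTiter-Glo; after 30 min at room temperature, read luminescence.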

[17] = p53 small molecule agonists, cell-based qHTS assay with rat liver microsomes: qHTS cell viability counter screen (AID 1963580); also: nearly all actives have a fitted effect of over 45% in size; also: potency is read from the fitted curve at half-maximal effect
Summary of the method: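 Cytotoxicity counter screen: intracellular ATP read by CellTiter-Glo luminescence in the p53 reporter wells. HCT-116 p53RE-bla cells were treated for 16 h at 37 C alongside rat liver microsomes and NADPH, each 0.5 mg/mL final.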

[18] = p53 small molecule agonists, cell-based qHTS assay: qHTS cell viability counter screen (AID 1963581); also: nearly all actives have a fitted effect of over 45% in size; also: potency is read from the fitted curve at half-maximal effect
Summary of the method: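 Cytotoxicity read-out: ATP-based luminescence (CellTiter-Glo, 30 min RT) measured in the same wells as the p53 reporter assay, HCT-116 p53RE-bla cells, 16 h compound exposure at 37 C.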

Structure (SMILES)	Potency [1]	Potency [2]	Potency [3]	Potency [4]	Potency [5]	Potency [6]	Potency [7]	Potency [8]	Potency [9]	Potency [10]	Potency [11]	Potency [12]	Potency [13]	Potency [14]	Potency [15]	Potency [16]	Potency [17]	Potency [18]
COc1cc2c(c(OC)c1OC)-c1ccc(OC)c(=O)cc1[C@@H](NC(C)=O)CC2	inactive	152 nM (active) and 217 nM (active) and 188 nM (active)	inactive	inactive	inactive	inactive	inactive											
O=C(O)/C=C\C(=O)O	inactive	inactive	inactive	inactive	inactive	inactive	inactive	27.5 µM (active) and 3.75 µM (active) and inactive	inactive	inactive	inactive	inactive	inactive	inactive	inactive			
CC(=O)Nc1c(I)c(NC(C)=O)c(I)c(C(=O)O)c1I	inactive	inactive	inactive	inactive	inactive		inactive						inactive	inactive	inactive	inactive	inactive	inactive
CC(O)(P(=O)(O)O)P(=O)(O)O	inactive	inactive	inactive	inactive	inactive	inactive	inactive					inactive	inactive	inactive	inactive	inactive	inactive	inactive
CCCCCCC(C)(C)S	inactive	inactive	inactive	inactive	inactive	inactive	inactive	inactive	inactive	inactive	inactive		inactive	inactive	inactive		inactive	
Oc1ccc(Cl)cc1Cc1cc(Cl)ccc1O	27.8 µM (active) and 61.1 µM (active)	inactive and 33.5 µM (active)	inactive	inactive	inactive		inactive	inactive		inactive	inactive		49.4 µM (active)	48.6 µM (active)	inactive	40.8 µM (active) and inactive	41.5 µM (active) and inactive	
O=C1NC(=O)c2ccccc21	inactive	inactive	inactive	inactive	inactive	inactive	inactive	inactive	inactive	inactive	inactive	inactive		inactive	inactive	inactive	inactive	inactive
CCCC(=O)O	inactive	inactive	inactive	inactive	inactive	inactive	inactive	inactive	inactive	inactive	inactive	inactive	inactive	inactive	inactive	inactive		inactive
C/C=C/c1ccc(OC)cc1	inactive	inactive	inactive	inactive	inactive	inactive	inactive	inactive	inactive		inactive		inactive	inactive	inactive		inactive	inactive
CCO[Si](CCC#N)(OCC)OCC	inactive	inactive	inactive	inactive	inactive		inactive	inactive	inactive	inactive	inactive	inactive	inactive	inactive	inactive	inactive	inactive	inactive
Cn1cc[nH]c1=S	54.4 µM (active) and inactive	27.3 µM (active) and inactive	inactive	inactive	inactive	inactive	inactive					inactive	inactive	inactive	inactive			
Nc1nc(=S)c2[nH]cnc2[nH]1	66.8 µM (active) and inactive	inactive	inactive	inactive	inactive	inactive	inactive					inactive	inactive		inactive	inactive	inactive	
Cc1ccc(S(=O)(=O)NC(=O)NN2CCCCCC2)cc1	inactive	inactive	inactive	inactive	inactive	inactive	inactive					inactive	inactive	inactive	inactive	inactive	inactive	inactive
N=C(N)c1ccc(OCCCCCOc2ccc(C(=N)N)cc2)cc1	inactive	inactive	inactive	inactive	inactive	inactive	inactive					inactive	inactive		inactive	inactive		inactive
Cc1cn([C@H]2C=C[C@@H](CO)O2)c(=O)[nH]c1=O	inactive	inactive	inactive	inactive	inactive	inactive	inactive					inactive	inactive	inactive	inactive	inactive	inactive	inactive
CC1=CC[C@H]2C[C@@H]1C2(C)C	inactive	inactive	inactive	inactive	inactive	inactive	inactive	inactive	inactive		inactive	inactive	inactive	inactive	inactive	inactive	inactive	inactive
O=C(O)CCCC[C@@H]1SC[C@@H]2NC(=O)N[C@@H]21	inactive	inactive	inactive	inactive	inactive		inactive	inactive	inactive	inactive	inactive	inactive	inactive	inactive	inactive	inactive	inactive	inactive
CC(=O)O[C@]1(C(C)=O)CC[C@H]2[C@@H]3C=C(Cl)C4=CC(=O)[C@@H]5C[C@@H]5[C@]4(C)[C@H]3CC[C@@]21C	inactive	inactive	inactive	inactive	inactive	inactive	inactive							inactive	inactive	inactive	inactive	inactive
O=C(O)CCC(=O)O	inactive	inactive	inactive	inactive	inactive	inactive		inactive	inactive	inactive	inactive	inactive	inactive	inactive	inactive		inactive	42.1 µM (active) and inactive
